This passage reports inhibition results from ChEMBL document CHEMBL3433997, “St. Jude Leishmania screening dataset” (2016).

Common to all, as to type: functional
Assay [1] addresses Solute carrier family 2, facilitated glucose transporter member 1 (Homo sapiens) (UniProt P11166). Nature of the assay: ST_JUDE_LEISH: Cytotoxicity at 2uM final concentration against transgenic Leishmania Mexicana promastigotes LmGLUT1 that are glucose transport deficient and complemented with the human glucose transporter GLUT1. Activity is measured by DNA content using SYBR green in vitro.

In assay [2] the target is Hexose transporter 1 (Plasmodium falciparum) (UniProt O97467). Put plainly: ST_JUDE_LEISH: Cytotoxicity at 2uM final concentration against transgenic Leishmania Mexicana promastigotes LmPfHT that are glucose transport deficient and complemented with the Plasmodium falciparum hexose transporter. Activity is measured by DNA content using SYBR green in vitro.
Assay [3] concerns the target Glucose transporter (Leishmania mexicana) (UniProt O61059). Nature of the assay: ST_JUDE_LEISH: Cytotoxicity at 2uM final concentration against transgenic Leishmania Mexicana promastigotes LmGT2 that are glucose transport deficient and complemented with the L. Mexicana glucose transporter 2. Activity is measured by DNA content using SYBR green in vitro.

Sequence of Solute carrier family 2, facilitated glucose transporter member 1 (Homo sapiens) (P11166 whole entry): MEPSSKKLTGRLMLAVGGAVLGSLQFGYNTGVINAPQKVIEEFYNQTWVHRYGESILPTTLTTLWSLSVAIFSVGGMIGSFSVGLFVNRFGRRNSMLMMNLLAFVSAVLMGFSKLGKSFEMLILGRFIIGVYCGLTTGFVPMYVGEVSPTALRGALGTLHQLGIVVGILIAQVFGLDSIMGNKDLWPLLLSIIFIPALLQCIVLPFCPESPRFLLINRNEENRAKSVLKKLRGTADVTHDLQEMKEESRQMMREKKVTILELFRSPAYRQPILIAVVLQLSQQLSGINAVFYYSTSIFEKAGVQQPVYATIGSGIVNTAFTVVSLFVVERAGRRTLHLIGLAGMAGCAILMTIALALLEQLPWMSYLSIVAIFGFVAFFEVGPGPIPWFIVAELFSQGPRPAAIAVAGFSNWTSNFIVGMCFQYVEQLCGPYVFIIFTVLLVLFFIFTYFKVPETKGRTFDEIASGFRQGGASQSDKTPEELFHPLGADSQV

Consider `Oc1ccc(CCNc2nc(NCCCOc3ccccc3-c3cccnc3)nc(N3CCNCC3)n2)cc1`, for which the values for the inhibition in assay [1], in assay [2] and in assay [3] were 5.04%, 7.86% and 5.99%, respectively.
The matching figures for `CCN(CC)S(=O)(=O)c1cc(-c2ccc(=O)n(CC(=O)c3ccc(C)cc3)n2)ccc1C`: 4.68%, 6.23% and 2.45%.
The matching figures for `C=CCN1C(=O)c2[nH]nc(-c3cc(C)c(C)cc3O)c2C1c1cccc(Br)c1` (centres undefined): 2.03%, 1.25% and 1.27%.
The matching figures for `O=S(=O)(NC1CCN(c2ccnc3cc(Cl)ccc23)C1)c1cccs1` (centres undefined): 0.41%, -0.12% and 1.61%.
As to `C=CC(=O)Nc1ccc(Cl)cc1C(O)c1ccccc1` (centres undefined), the inhibition – broadly, the drop in the measured response relative to a control, in per cent – in assay [1] is 2.6%; in assay [2], 2.07%; in assay [3] it was 2.36%.
The corresponding values for `CC1(C)NC(N)=NC(=N)N1OCCCOc1c(Cl)cc(Cl)cc1Cl` are -1.14%, 0.14% and -2.41%.
The corresponding values for `NC(=O)c1ccc(NCC(=O)Nc2cccc(-c3cccc(-c4nc5cc(F)ccc5[nH]4)c3)c2)cc1` are -0.29%, 1.39% and -1.25%.
The matching figures for `COC(=O)c1cccc(CNCc2ccc(-c3cccc(-c4nc5cccc(C)c5[nH]4)c3)cc2)c1`: -0.37%, -1.65% and -2.21%.
Turning to `CCCCN1CC[C@@H](CCC(O)c2ccnc3ccc(OCCC(C)C)cc23)[C@@H](CC)C1` (some centres undefined), the inhibition in assay [1] is 1.18%; in assay [2] it was 4.04%; in assay [3] it was 3.24%.
The matching figures for `C[C@H](Cc1ccc(C[C@@H](C)NCC(O)c2cc(Cl)c(N)c(Cl)c2)cc1)NCC(O)c1cc(Cl)c(N)c(Cl)c1` (some centres undefined): 0.36%, 0.31% and 1.14%.
The matching figures for `COc1ccc(CNC2CCN(C)CC2)cc1-c1ccc(S(=O)(=O)NCc2cccnc2)s1`: -1.99%, 0.85% and 5.84%.
On to `Cc1cccc(CNc2nc(C)cc(N[C@@H](CC(C)C)C(=O)NCc3cccc(F)c3)n2)c1`, for which the inhibition in assay [1] is 4.53%; in assay [2], 3.4%; in assay [3] it was -0.42%.
The matching figures for `C#CC(C)(CO)N1CCCC1` (centres undefined): 1.89%, 4.77% and 1.64%.
The matching figures for `FC(F)(F)c1ccc2[nH]c(-c3ccc(-c4ccc(CNCc5ccccc5)cc4)cc3)nc2c1`: 8.83%, 6.65% and 6.47%.
For `COc1ccc(OCC(O)CN(Cc2ccccc2OC)C(=O)Nc2ccc(Br)cc2)cc1` (centres undefined), the inhibition in assay [1] worked out at 6.41%; in assay [2] it was 4.6%; in assay [3] it was 1.1%.
The matching figures for `O=C(NCCc1ccccc1)N(Cc1ccc(-c2cccc(CN3CCNCC3)c2)cc1)C1CCN(Cc2ccccc2)CC1`: 1.57%, 1.61% and 0.74%.
The corresponding values for `CCCCOc1ccc(N2C(N)=NC(N)=NC2(C)C)cc1` are 2.55%, 1.89% and 1.88%.
As for `NC(=O)c1ccc(C(=O)Nc2cccc(-c3cccc(-c4nc5cc(C(F)(F)F)ccc5[nH]4)c3)c2)cc1`, the values for the inhibition in assay [1], in assay [2] and in assay [3] were 3.29%, 5.6% and 2.11%, respectively.
The matching figures for `CC(C)CCN1CCCN(Cc2cccc(C(=O)Nc3ccc(C(C)(C)C)cc3)c2)CC1`: 3.18%, 0.18% and 2.78%.
The matching figures for `CCOC(=O)c1c(C)noc1Nc1ccc(OC)cc1`: 1.87%, 2.32% and 2.21%.
The corresponding values for `O=C(Cc1cccc(Cl)c1)Nc1ccc(N2CCC(NCc3ccc4ncccc4c3)CC2)cc1` are 12.6%, 13.6% and 8.71%.
As to `CN1CCC(C(=O)Nc2ccc(-c3ccc(-c4nc5cc(C(F)(F)F)ccc5[nH]4)s3)cc2)CC1`, the inhibition in assay [1] was -0.08%; in assay [2], 0.49%; in assay [3] it was -0.16%.
The matching figures for `Fc1ccc2[nH]c(-c3ccc(-c4ccc(CNCCc5ccncc5)cc4)cc3)nc2c1`: 4.9%, 2.46% and 2.26%.
The matching figures for `O=C(Nc1ccccc1Cc1ccccc1)c1ccccc1[N+](=O)[O-]`: -1.08%, -2.27% and -2.02%.
The matching figures for `OCCNc1nc(Nc2ccc(F)cc2)nc2ccccc12`: 3.51%, 3.35% and 2.07%.
Consider `Cc1cc(N2CCN(CC3CCN(C)CC3)CC2)nc(Nc2ccc(Br)cc2)n1`, for which the inhibition in assay [1] came out at 1.44%; in assay [2] it was 2.2%; in assay [3], 1.74%.
The corresponding values for `CCCC(C)Nc1nc(C)cc(N[C@@H](CC(C)C)C(=O)NCc2cccc(F)c2)n1` (some centres undefined) are 4.43%, 5.69% and 3.7%.
The corresponding values for `Cc1nnsc1C(=O)Nc1cccc(-c2cccc(-c3nc4cc(F)ccc4[nH]3)c2)c1` are 0.66%, 0.05% and -2.12%.
The corresponding values for `CCOc1ccc(-c2nonc2NC(=O)c2ccccc2)cc1OCC` are 4.72%, 2.09% and 3.26%.
`CC(C)C[C@@H](/C=N/N1CCOC1=O)NC(=O)[C@H](CC(C)C)NC(=O)c1ccc(OCCN2CCOCC2)cc1`: the inhibition in assay [1] is 1.39%; in assay [2], 6.46%; in assay [3] it was 3.93%.
On to `O=[N+]([O-])c1cccc(CNCC2CCN(Cc3ccc(O)cc3)CC2)c1`, for which the inhibition in assay [1] stood at 21.4%; in assay [2], 5.62%; in assay [3], 2.59%.
As to `Cn1nc(-c2ccccc2F)c2cc(C(=O)NC3CCN(Cc4ccccc4)CC3)sc21`, the figures for the inhibition in assay [1], in assay [2] and in assay [3] were -0.18%, -1.6% and -1.7%, respectively.
The corresponding values for `O=C(Nc1cccc(-c2cc3ccccc3[nH]2)c1)C1CCN(Cc2ccccc2O)CC1` are 10.3%, 9.31% and 8.56%.
The corresponding values for `CCc1c(C)nc(-n2nc(C)cc2NC(=O)c2cccc3ccccc23)[nH]c1=O` are -3.49%, -1.41% and 3.73%.
The corresponding values for `Cc1[nH]c(C)c(-c2ccc(-c3ccc(OCC(F)(F)F)cc3)nc2)c(=O)c1Cl` are 5.76%, 4.89% and 6.06%.
For the compound `CCNc1cc(C)nc(Nc2ccccc2)n1`, the inhibition in assay [1] was found to be 15.2%; in assay [2] it was 5.92%; in assay [3], 3.47%.
Turning to `CCCCCCCNc1cc(C)nc2ccc(OC)cc12`, the inhibition in assay [1] worked out at 16.5%; in assay [2], 9.23%; in assay [3], 12.4%.
The matching figures for `CCCCC([C@@H](Cc1ccc2ccccc2c1)C(=O)N[C@H](C(=O)NC)C(C)(C)C)N(O)C=O` (some centres undefined): 0.96%, -0.31% and 2.89%.
The corresponding values for `Cc1nc2ccc3ccc(CNc4ccc(C#N)cc4)cc3c2c(=O)[nH]1` are 50.2%, 39.6% and 56%.
The matching figures for `Cc1ccc(OC2CCN(CCCCC3(C)C(=O)Nc4ccccc43)CC2)cc1` (centres undefined): 4.24%, 15.1% and 9.07%.
Consider `CCOc1ccc(C(=O)Nc2cc(Br)c3c(c2)CNCC3)cc1Cl`, for which the inhibition in assay [1] is 1.83%; in assay [2], 2.23%; in assay [3] it was -0.05%.
The matching figures for `N=C(N)NN=Cc1c2ccccc2c(Cl)c2cc(Cl)ccc12`: 62.5%, 26.4% and 29.3%.
Turning to `CCCCN(C(=O)c1ccccc1Cl)c1nnc(-c2ccccc2C)s1`, the inhibition was -1.28% in assay [1], 0.39% in assay [2] and 0.03% in assay [3].
The corresponding values for `Cc1nc(N)nc(N)c1OCCCOc1cccc(Cl)c1Cl` are 65.6%, 65.8% and 56.7%.
The matching figures for `CC(=O)NCCCCC1NC2(C(=O)N(Cc3ccc(C(C)(C)C)cc3)c3ccccc32)C2C(=O)N(C3CCCCC3)C(=O)C12` (centres undefined): -1.24%, -3.01% and -0.43%.
Turning to `Cn1cccc1C(=O)NCC(CCNc1cc(=O)c2ccccc2[nH]1)NCc1cc(Br)cc(Br)c1` (centres undefined), the inhibition was found to be 0.88% in assay [1], 2.6% in assay [2] and 1.58% in assay [3].
Take `COc1ccccc1CCNc1ncc(F)c(N[C@@H](Cc2ccccc2)C(=O)NCCc2ccccc2)n1`: the results for the inhibition in assay [1], in assay [2] and in assay [3] were 0.53%, -0.37% and 0.24%, respectively.
The matching figures for `CCCc1cc(OC)c(CC2c3cccc(O)c3CCN2C)cc1OC` (centres undefined): 0.68%, 0.4% and -0.12%.
